In the supplement of paper PMC4723716:

Test system: Plasmodium falciparum NF54 gametocytes
Assay: viability index relative to DMSO control (fraction); higher = less gametocyte killing
Details: 12.5 µM, incubation time: 72 h
Summary of the method: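 P. falciparum NF54 gametocytes at stages I–V were treated with compound at 12.5 µM for 72 hr at 37°C under low oxygen in serum-containing medium (0.50% gametocytemia, 1.25% hematocrit), then stained with MitoTracker Red CMXRos and imaged in serum-free medium containing 500 nM dye. The viability index is the gametocyte particle count divided by the plate mean of solvent-only wells.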

[1] = gametocyte stage: Stage I viability index
[2] = gametocyte stage: Stage II viability index
[3] = gametocyte stage: Stage III viability index
[4] = gametocyte stage: Stage IV viability index
[5] = gametocyte stage: Stage V viability index

Row | SMILES | viability index [1] | viability index [2] | viability index [3] | viability index [4] | viability index [5]
1 | CC1CC(C)CN(C(=O)c2ccc(Cl)cc2Cl)C1 (stereo not given) | 0.95 | 0.871 | 0.962 | 0.951 | 1.01
2 | CC(NCc1ccccc1)c1cc(Cl)ccc1O (stereo not given) | 0.0221 | 0.121 | 0.44 | 0.574 | 0.923
3 | CC1CCCCN1CCCNC(=O)c1ccc2c(c1)sc1nc(-c3ccc(F)cc3)cn12 (stereo not given) | 0.113 | 0.443 | 1.05 | 1.2 | 1
4 | Cc1ccc(Nc2nc(N)c3ccccc3n2)cc1Cl | 0.0341 | 0.49 | 0.695 | 0.753 | 0.481
5 | Nc1nc(Nc2cccc(F)c2)nc2ccccc12 | 0.0673 | 0.534 | 0.725 | 0.82 | 0.844
6 | COc1ccc(-c2nc(N3CCN(C(=O)C4CCCCC4)CC3)c3c4c(sc3n2)CCCC4)cc1 | 1.05 | 0.922 | 1.06 | 0.915 | 0.779
7 | O=C(Nc1cccc(C(F)(F)F)c1)c1cc(Cl)ccc1O | 0.00552 | 0.00676 | 0.0184 | 0.0669 | 0.11
8 | c1ccc(-c2ccc(-c3nc4ccccc4[nH]3)cc2)cc1 | 0.527 | 0.768 | 0.867 | 0.784 | 0.967
9 | CC1(c2ccccc2)Nc2ccccc2-c2nc3ccccc3n21 (stereo not given) | 0.183 | 0.109 | 0.298 | 0.498 | 0.0659
10 | CCCCCn1c(=N)n(CC(O)COc2cccc(C)c2)c2ccccc21 (stereo not given) | 0.0988 | 0.0949 | 0.32 | 0.459 | 0.221
11 | OC(CNCc1ccccc1)Cn1c2ccccc2c2ccccc21 (stereo not given) | 0.0629 | 0.0658 | 0.172 | 0.342 | 0.26
12 | COc1ccc(C(C)=O)cc1N1C(=O)C2C(C1=O)C1(c3ccccc3)C(=O)C2(c2ccccc2)C(c2ccc(C)cc2)=C1c1ccc(C)cc1 (stereo not given) | 1.04 | 0.933 | 1.01 | 0.824 | 0.923
13 | CCOc1ccc(C2N(C)c3ccccc3N2C)cc1 | 0.996 | 1.03 | 1.08 | 0.985 | 0.901
14 | Cc1nc2ccccc2c(O)c1CC=C(Cl)Cl | 0.814 | 0.962 | 0.897 | 0.87 | 1.06
15 | Cc1ccc(Cl)cc1N1CCN(CCCNC(=O)C2CCN(c3nc4ccccc4[nH]3)CC2)CC1 | 0.158 | 0.517 | 0.628 | 0.426 | 0.407
16 | COc1ccc(CCn2c(=N)c(C(=O)NCc3cccnc3)cc3c(=O)n4cccc(C)c4nc32)cc1 | 0.076 | 0.611 | 0.917 | 0.937 | 1.09
17 | O=C(Nc1ccc(Cl)cc1C(=O)Nc1ccncc1)c1ccc(Cl)cc1Cl | 0.139 | 0.589 | 0.935 | 0.927 | 0.637
18 | O=c1cc(NC2CCN(CCCc3ccccc3)CC2)c2cc(Cl)ccc2o1 | 0.028 | 0.408 | 0.815 | 0.848 | 0.675
19 | Nc1ccc(-c2nc3cc(Cc4ccc5[nH]c(-c6ccc(N)cc6)nc5c4)ccc3[nH]2)cc1 | 0.0227 | 0.00833 | 0.0204 | 0.0127 | 0
20 | CCOC(=O)C1CCN(C(=O)CN2C(=O)c3ccccc3C2c2c[nH]c3ccccc23)CC1 (stereo not given) | 1.39 | 0.924 | 1.14 | 1.13 | 1.18
21 | CCOc1ccccc1CN1CCc2nc3cc(C(C)(C)C)nn3c(O)c2C1 | 0.89 | 0.7 | 0.583 | 0.737 | 0.597

Row | SMILES | viability index [1] | viability index [2] | viability index [3] | viability index [4] | viability index [5]
22 | COc1ccc(C(=O)Nc2ccc3nc(N4CCCCC4)cc(C)c3c2)cc1OC | 0.275 | 0.58 | 0.95 | 0.9 | 0.989
23 | Oc1ccccc1CN1CCN(C(c2ccccc2)c2ccccc2)CC1 | 0.0221 | 0.102 | 0.437 | 0.535 | 0.615
24 | CCN1CCN(Cc2ccc(NC(=O)c3cc4ccc5cccnc5c4[nH]3)cc2)CC1 | 0.834 | 0.845 | 1.09 | 0.997 | 1.02
25 | CC(C)(C)c1ccc2c(c1)CN(Cc1ccc(Cl)cc1)CO2 | 0.12 | 0.192 | 0.385 | 0.633 | 0.442
26 | CCN(CC)S(=O)(=O)c1ccc(-c2csc(Nc3ccc(C)c(C)c3)n2)cc1 | 0.544 | 0.506 | 0.532 | 0.733 | 0.352
27 | Clc1cc(Br)ccc1-c1ccc(CNCC2CCNCC2)o1 | 0.0166 | 0.0135 | 0.0099 | 0.0152 | 0.033
28 | COc1ccc(CNC2CCN(c3ccc(NC(=O)c4cccc(Cl)c4)cc3)CC2)cc1OC | 0.0586 | 0.532 | 0.652 | 0.79 | 0.758
29 | Cc1ccc2nc(C)cc(Nc3cccc(C(F)(F)F)c3)c2c1 | 0.325 | 0.504 | 0.803 | 0.829 | 0.857
30 | COc1cccc(C=Cc2nc(=O)c3ccccc3o2)c1OC | 0.751 | 0.717 | 0.809 | 0.948 | 0.967
31 | O=C1c2ccccc2-c2nnc(-c3ccc(Br)cc3)cc21 | 0.844 | 0.875 | 0.783 | 0.873 | 0.87
32 | CN(C)CCCNc1c2ccccc2nc2ccccc12 | 0.0663 | 0.0164 | 0.0835 | 0.201 | 0.231
33 | O=[N+]([O-])c1ccc(C=NNc2nc3ccccc3[nH]2)cc1 | 0.0818 | 0.586 | 0.911 | 0.869 | 0.802
34 | FC(F)(F)c1cccc(Nc2nc3ccccc3nc2Nc2cccc(C(F)(F)F)c2)c1 | 0.0175 | 0.0233 | 0.0149 | 0.00633 | 0.0649
35 | COc1ccc(C(=O)C2CC2c2ccc(Cl)cc2)cc1 (stereo not given) | 1.01 | 0.968 | 1.03 | 0.93 | 0.558
36 | Cc1ccc2c(C)nc(Nc3nc(C)cc(-c4ccccc4)n3)nc2c1 | 0.169 | 0.3 | 0.318 | 0.231 | 0.0519
37 | O=C(Nc1ccc(N2CCN(Cc3ccccc3)CC2)cc1)c1cccs1 | 0.941 | 0.866 | 0.795 | 0.875 | 1.15
38 | Cc1ccc(C(=O)c2oc3ccc4c(C)cc(=O)oc4c3c2C)cc1 | 1.1 | 0.932 | 0.905 | 1.04 | 1.08
39 | CN(C)c1ccc(C(O)(c2ccc(N(C)C)cc2)c2ccc(N(C)C)cc2)cc1 | 0.157 | 0.0203 | 0.0948 | 0.0608 | 0.11
40 | CC(C)(C)CC(C)(C)NCC(O)COc1ccc(Cl)cc1Cl (stereo not given) | 0.0309 | 0.0309 | 0.0665 | 0.188 | 0.11
41 | CCCCNCC(O)(c1ccc(Cl)cc1)c1ccc(Cl)cc1 | 0.00663 | 0.0541 | 0.364 | 0.422 | 0.396
42 | O=C(CSc1nccn2nc(-c3ccccc3)cc12)Nc1cc(C(F)(F)F)ccc1Cl | 0.845 | 0.896 | 0.973 | 1.08 | 1.4

Row | SMILES | viability index [1] | viability index [2] | viability index [3] | viability index [4] | viability index [5]
43 | CCOc1ccc(CCNC(=O)c2cccs2)cc1OCC | 1.14 | 0.896 | 1.1 | 0.884 | 0.593
44 | Cc1ccc(-c2nc3ccccc3o2)cc1NCc1cc(Cc2ccccc2)ccc1O | 0.0201 | 0.0666 | 0.389 | 0.513 | 0.792
45 | CCOc1ccc(Nc2c3ccccc3nc3ccccc23)cc1 | 0.0245 | 0.165 | 0.444 | 0.351 | 0.584
46 | CCn1c2c(c(=N)c3c1CCC3)CCCC2 | 0.441 | 0.795 | 0.957 | 0.962 | 0.701
47 | O=C(Nc1ccsc1C(=O)NC1CCCCC1)c1ccc(F)cc1 | 0.93 | 0.729 | 0.965 | 0.933 | 0.945
48 | O=c1nc(C=Cc2ccc(Br)cc2)oc2ccccc12 | 0.838 | 0.88 | 0.843 | 0.978 | 0.935
49 | O=C(NC1CCCCC1)C(c1cccs1)N(CCc1ccccc1)C(=O)c1ccco1 (stereo not given) | 0.98 | 0.838 | 1 | 1.04 | 0.961
50 | CC(C)CCNCC(O)Cn1c2ccccc2c2ccccc21 (stereo not given) | 0.0507 | 0.0691 | 0.0706 | 0.193 | 0.0779
51 | Cc1cccc(Nc2nc(N)c3ccccc3n2)c1 | 0.0785 | 0.635 | 0.948 | 0.854 | 0.692
52 | COc1ccc(CCNC(=O)c2cc(S(=O)(=O)N3CC(C)CC(C)C3)ccc2Sc2ccc(F)cc2)cc1OC (stereo not given) | 0.104 | 0.445 | 0.844 | 0.769 | 0.987
53 | CCN(CC)CCCNc1ccnc2cc3ccccc3cc12 | 0.0594 | 0.485 | 0.972 | 0.946 | 1.1
54 | CN(C)CCNc1cc(-c2ccccc2)nc2ccccc12 | 0.685 | 0.795 | 0.924 | 0.883 | 0.727
55 | O=C(NCC1Cc2cccc(-c3ccncc3)c2O1)c1csc2c1CCCC2 (stereo not given) | 1.09 | 1.09 | 0.945 | 1.04 | 1.11
56 | CC(C)CNC(=O)c1c(N)n(CCc2ccccc2F)c2nc3ccccc3nc12 | 0.0398 | 0.139 | 0.662 | 0.687 | 0.769
57 | CCCC(c1nnnn1C1CCCCC1)N1CCN(C(=O)c2ccco2)CC1 (stereo not given) | 1.04 | 0.976 | 1.01 | 1.02 | 1.16
58 | COc1ccc(CN2CCCC(C(=O)c3ccc(C(F)(F)F)cc3)C2)c(O)c1 (stereo not given) | 0.049 | 0.0866 | 0.365 | 0.554 | 0.779
59 | CCc1ccc(Nc2cc(C)nc3nc(C)nn23)cc1 | 0.925 | 0.736 | 1.01 | 1.1 | 1.1
60 | CCOC(=O)C1=C(C)N=c2sc(=Cc3cc(Cl)ccc3O)c(=O)n2C1c1ccc(OC)cc1 (stereo not given) | 0.0559 | 0.0966 | 0.137 | 0.171 | 0.416
61 | CCOc1cc2c(cc1OCC)C(c1cc(C)c(O)c(C)c1)NCC2 (stereo not given) | 0.0111 | 0.123 | 0.642 | 0.851 | 0.78
